Screening data deposited in PubChem by several laboratories.
MazEF act: MazEF (E. coli) toxin RNase activation; FAM/BHQ RNA-DNA oligo cleavage fluorescence, 5 h; AID 504720; hit rate 0.32% among 350,000; activation, % at 20 µM; in the data active = activation above about 50%
BoNT-F LC inh: BoNT F light chain protease inhibition | Multiplex microsphere protease cleavage assay, flow cytometry | inhibition, % at 10 µM | hit rate 0.22% among 360,000 | AID 588497; in the data active = inhibition above about 35%, passing the limit was not always enough; inconclusive = no clear call, values can overlap the other calls
BoNT-A LC inh2: BoNT A light chain protease inhibition; inhibition, % at 10 µM; AID 588499; hit rate 0.17% among 360,000; multiplex microsphere protease substrate cleavage, flow cytometry
Autofluor counter: compound fluorescence in toxin protease inhibitor counterscreen | fluorescence intensity (concentration not given with the values) | compound autofluorescence counterscreen, microsphere flow cytometry; active compounds read high | AID 624483 | hit rate 3.1% among 360,000; in the data active = fluorescence intensity above about 16000; inconclusive = no clear call, values can overlap the other calls
Anthrax LF prot: inhibitors of Bacillus anthracis lethal factor protease | hit rate 0.12% among 360,000 | multiplex microsphere protease cleavage assay, LF | P15917 | inhibition, % at 10 µM
Target sequence (P15917 whole entry, looked up): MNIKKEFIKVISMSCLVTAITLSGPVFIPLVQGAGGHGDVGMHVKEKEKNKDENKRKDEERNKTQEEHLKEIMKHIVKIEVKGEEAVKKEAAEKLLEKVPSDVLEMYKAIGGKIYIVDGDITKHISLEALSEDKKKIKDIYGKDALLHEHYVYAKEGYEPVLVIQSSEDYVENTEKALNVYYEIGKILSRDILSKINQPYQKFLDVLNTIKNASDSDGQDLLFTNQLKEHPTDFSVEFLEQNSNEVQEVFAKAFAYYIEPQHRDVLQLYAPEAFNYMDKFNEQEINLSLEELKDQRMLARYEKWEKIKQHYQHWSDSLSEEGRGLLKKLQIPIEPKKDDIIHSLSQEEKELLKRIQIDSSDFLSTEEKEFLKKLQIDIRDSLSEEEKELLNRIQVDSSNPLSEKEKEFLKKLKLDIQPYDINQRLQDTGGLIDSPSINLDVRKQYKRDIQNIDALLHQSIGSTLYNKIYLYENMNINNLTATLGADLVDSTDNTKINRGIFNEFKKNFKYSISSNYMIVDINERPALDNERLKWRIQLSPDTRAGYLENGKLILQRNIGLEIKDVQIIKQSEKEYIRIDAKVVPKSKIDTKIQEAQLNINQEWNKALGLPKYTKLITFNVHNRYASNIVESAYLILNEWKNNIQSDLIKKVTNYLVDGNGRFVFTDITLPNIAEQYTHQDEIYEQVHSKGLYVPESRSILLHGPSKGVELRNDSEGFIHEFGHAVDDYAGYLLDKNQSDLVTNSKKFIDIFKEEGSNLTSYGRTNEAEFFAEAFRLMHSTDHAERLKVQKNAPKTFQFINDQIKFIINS
Large screens that a line does not name were inactive. Shown are actives, neighbours in structure and some others; about 3.7% of the full set was active somewhere. Rule as the data show it, unless noted: active = inhibition above about 30%; inconclusive = no clear call, values can overlap the other calls; inactive = below that.

Cc1ccc(NC(=S)N2CCSC2c2cccs2)cc1 (stereo not given)	none
COCCCNC(=O)c1c(N)n(-c2ccc3c(c2)OCO3)c2nc3ccccc3nc12	none
Cc1ccc(N(C(C)C(=O)N2CCCCC2)S(C)(=O)=O)cc1C (stereo not given)	Autofluor counter 22154
C=CCSc1nc(=O)n2ccccc2n1	none
Cc1cc(NC(=S)NC(=O)CC(C)C)ccc1Br	Autofluor counter 25030
COc1ccc(CCN2C(=O)CCC2(C)C(=O)NC2CCCC2)cc1OC (stereo not given)	none
O=C(CNc1cc(S(=O)(=O)N2CCOCC2)ccc1N1CCCC1)N1CCc2ccccc21	none
COC(=O)c1cc(S(=O)(=O)NCc2cccc(Br)c2)c[nH]1	none
Cc1cc(NC(=O)c2cnn3c(C(F)F)cc(-c4ccccc4)nc23)no1	BoNT-A LC inh2 inconclusive, Autofluor counter 22272
O=C(COc1ccc(S(=O)(=O)N2CCOCC2)cc1)NCCc1ccccc1	BoNT-F LC inh inconclusive
CC(C)n1nnnc1-c1cc(Cl)cc(Cl)c1	Autofluor counter 23056
CS(=O)(=O)N(CC(=O)N1CCCCCC1)Cc1ccc(Cl)cc1	BoNT-A LC inh2 inconclusive, Autofluor counter 22456
COCC1CCCCN1Cc1cn[nH]c1-c1ccc2cc(OC)ccc2c1 (stereo not given)	none
CSc1ccccc1NC(=O)Nc1cccc(Cl)c1Cl	Autofluor counter 20444
O=C(c1cc2cc(Cl)ccc2[nH]1)N1CCN(C(=O)c2ccco2)CC1	none
Cc1ccc(S(=O)(=O)NCc2ccccc2)cc1C(=O)NCCc1ccc(S(N)(=O)=O)cc1	none
CCCCNC(=O)OCCNC(=O)NC	BoNT-A LC inh2 inconclusive, Autofluor counter 18838
CC(C)(C)OC(=O)NCCCCCc1nnc(SCC(=O)Nc2cccc(Cl)c2)o1	Autofluor counter 16480
Cc1ccc(S(=O)(=O)N2CCN(CC3CC4C=CC3C4)CC2)cc1 (stereo not given)	none
COc1ccc(NC(=O)/C(Cl)=C(/Cl)S(=O)Cc2ccc(Cl)cc2)cn1 (stereo not given)	none
COc1ccc(-c2nc(CSCC(=O)NC3CC3)c(C)o2)cc1OC	none
COc1ccc(-c2nnc(SCCC(=O)O)n2C)cc1OC	none
CCCCCNC(=O)C(C#N)c1nc2ccccc2nc1N1CCCC1 (stereo not given)	none
CCN(CC)CCCN=C(C)c1c(O)n(-c2ccccc2)c(=O)[nH]c1=O	BoNT-A LC inh2 inconclusive, Autofluor counter 22362
COc1ccc(C2C(C(=O)c3ccco3)=C(O)C(=O)N2CCCn2ccnc2)c(OC)c1 (stereo not given)	none
Cc1ccc2nc(C3CCCCC3)c(Cc3ccsc3)n2c1	none (no result: MazEF act)
COc1ccc(Cl)cc1NC(=O)COC(=O)C1=NNC(=O)CC1	none
COC(=O)c1ccccc1NC(=O)COC(=O)CSCC(=O)N1CCOCC1	Autofluor counter 23481
Cc1cc(=O)oc2cc(OCC3CC(c4ccc(Cl)cc4)=NO3)ccc12 (stereo not given)	Autofluor counter 22029
O=C(O)c1ccccc1-c1ccccc1C(=O)NCCCO	BoNT-A LC inh2 inconclusive, Autofluor counter 20852
CCOC(=O)Cc1csc(NC(=O)c2ccc(S(=O)(=O)N3CCCCC3)cc2)n1	BoNT-A LC inh2 inconclusive, Autofluor counter 22414
COc1ccc(NC(=O)CS(=O)(=O)Cc2ccccc2)c([N+](=O)[O-])c1	none
Cc1ccc(-c2ccc(S(=O)(=O)Nc3cccnc3)cc2)cc1	none
CCOC(=O)Cc1csc(NC(=O)c2ccc(N3CCOCC3)cc2[N+](=O)[O-])n1	none
CC(C)(C)c1cc2nc(NCCOc3ccccc3)ccn2n1	none (no result: MazEF act)
O=C(O)C(c1ccccc1)N1C(=O)/C(=C\c2ccc(-c3ccc(Br)cc3)o2)SC1=S (stereo not given)	BoNT-A LC inh2 65.2
CC(C)(C)NC(=O)c1ccc2nccnc2c1	Autofluor counter 16956
CCN1C(=O)/C(=C/c2ccc(C)s2)NC1=S	none
CCOC(=O)C(C(=O)OCC)c1cc(Br)c2noc3c2c1C(=O)c1ccccc1-3	MazEF act 178, BoNT-A LC inh2 68, Anthrax LF prot 58
c1ccc2oc(NC3=NCN(C4CCCCC4)CN3)nc2c1	none (no result: BoNT-F LC inh, BoNT-A LC inh2, Autofluor counter, Anthrax LF prot)
C=CCNC(=S)Nc1sc2c(c1C(=O)OCC)CC(C(C)C)OC2 (stereo not given)	Autofluor counter 22389
CCC(=NCCCN(CC)CC)c1c(O)n(-c2ccccc2)c(=O)[nH]c1=O	Autofluor counter 24318
Cc1ccccc1C(=O)NC(=S)N(C)C1CCCCC1	none
CC(NC(=O)Cc1cccs1)c1ccncc1 (stereo not given)	Autofluor counter 24187
CC1(C)C[C@@H](O)CC2(C1)C[C@]1(C)CC(O)[C@H]2C(C)(C)C1 (stereo not given in full)	none (no result: BoNT-F LC inh, BoNT-A LC inh2, Autofluor counter, Anthrax LF prot)
CC(C)OC(=O)Nc1ccc(Oc2c(F)c(F)c(F)c(F)c2F)cc1	none
c1ccc(-c2nc(C3CCCCC3)c3ccccc3n2)cc1	none
CC(C(=O)NC(=O)NC1CCCCC1)N1CCN(C(c2ccccc2)c2ccccc2)CC1 (stereo not given)	Autofluor counter 16823
COc1cccc2cc(C(=O)Nc3ccc(S(=O)(=O)NCC4CCCO4)cc3)c(=O)oc12 (stereo not given)	Autofluor counter 24536
O=S(=O)(N/N=C/c1cn(Cc2ccccc2)c2ccccc12)c1ccccc1	Autofluor counter 22504
